Results from PubChem BioAssay (NCATS).
Inconclusive results are not listed. Active and inactive are the calls of the source. Calls come from the whole dose curve; as a rule, active = well fitted cell-killing curve with a large enough effect; inconclusive = small, poorly fitted or top-dose-only effect, or effect the other way; inactive = no such curve, though single readings can be large or run the other way.

Test: Quantitative High-Throughput drug screen in 47 multiple myeloma cell lines against the NCATS MIPE library collection: L363_DSMZ cell viability assay (AID 1918984)
Settings: L363 myeloma viability, CellTiter-Glo ATP luminescence, 48 h; series mostly up to 45.8 µM
In short: (§1)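 Plated at 500 cells per well, myeloma lines received MIPE 4.0 compounds by pin tool. Following 48 h culture at 37 °C, CellTiter-Glo luminescence gave viability relative to DMSO and media-only controls.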
Note: nearly all actives have a fitted effect of over 40% in size.
Potency is the fitted concentration of half-maximal effect.

| SMILES | Potency |
| --- | --- |
| Nc1cccc2c1C(=O)N(C1CCC(=O)NC1=O)C2=O (centres undefined) | inactive |
| O=c1ccn([C@@H]2O[C@H](CO)[C@H](O)[C@@H]2F)c(=O)[nH]1 | inactive |
| Cn1cc(CNCC2CCN(c3ncc(C(=O)NO)cn3)CC2)c2ccccc21 | 26.4 nM (active) |
| CC(=O)NCC(=O)N1[C@H]2CC[C@H]1c1cc(Nc3ncc(C(F)(F)F)c(NC4CCC4)n3)ccc12 | 935 nM (active) |
| CC(C)N(CC[C@H](c1ccccc1)c1cc(CO)ccc1O)C(C)C | inactive |

Test: Quantitative High-Throughput drug screen in 47 multiple myeloma cell lines against the NCATS MIPE library collection: KMS34_JCRB cell viability assay (AID 1918985)
Settings: KMS34 myeloma viability, CellTiter-Glo ATP luminescence, 48 h; series mostly up to 45.8 µM
In short: as §1

| SMILES | Potency |
| --- | --- |
| COc1ccc(C=Cc2cc(OC)c(OC)c(OC)c2)cc1NC(=O)[C@H](N)CO | 4.2 nM (active) |
| CCN(CC)Cc1ccc2cc(COC(=O)Nc3ccc(C(=O)NO)cc3)ccc2c1 | 418 nM (active) |
| CC(=O)OCC(=O)[C@@]1(O)CC[C@H]2[C@@H]3CCC4=CC(=O)CC[C@]4(C)[C@@H]3C(=O)C[C@@]21C | inactive |
| COc1ccc2c(c1OC)C(=O)OC2[C@H]1c2c(cc3c(c2OC)OCO3)CCN1C (some centres undefined) | 37.2 nM (active) |
| CCOC(=O)N1CCN([N+]([O-])=NOc2ccc([N+](=O)[O-])cc2C#N)CC1 | 526 nM (active) |
| C[C@H]1O[C@H](O[C@H]2[C@H](O)[C@@H](O)[C@@H](O[C@H]3[C@H](O)[C@@H](O)C(O)O[C@H]3CO)O[C@H]2CO)[C@H](O)[C@@H](O)[C@H]1N[C@H]1C=C(CO)[C@@H](O)[C@H](O)[C@@H]1O (some centres undefined) | inactive |
| OC[C@H]1OC(O)C[C@@H](O)[C@H]1O (some centres undefined) | inactive |
| CN[C@H]1[C@@H](O)[C@@H]2O[C@@H]3O[C@H](C)CC(=O)[C@]3(O)O[C@@H]2[C@@H](NC)[C@H]1O | 1180 nM (active) |
| COc1ccc(S(=O)(=O)Nc2cccnc2Nc2ccc(O)cc2)cc1 | 46.9 nM (active) |
| CC(=O)N[C@H]1[C@@H]([C@H](O)[C@H](O)CO)OC(C(=O)O)=C[C@@H]1N=C(N)N | inactive |
| COc1cc(C)c(C=CC(C)=CC=CC(C)=CC(=O)O)c(C)c1C | inactive |
| CCCCCCCCc1ccc(CCC(N)(CO)CO)cc1 | 14800 nM (active) |
| C[C@H](CCC(=O)O)[C@H]1CCC2C3C[C@H](O)[C@@H]4C[C@H](O)CC[C@]4(C)C3CC[C@@]21C (some centres undefined) | inactive |
| Oc1cc(-c2nc(-c3ccccc3)[nH]c2-c2ccncc2)ccc1Cl | 16600 nM (active) |
| C[C@H](CCC(=O)O)[C@H]1CC[C@H]2[C@@H]3[C@H](O)C[C@@H]4C[C@H](O)CC[C@]4(C)[C@@H]3CC[C@]12C | inactive |
| NC[C@H]1O[C@H](O[C@H]2[C@@H](O)[C@@H](O[C@H]3O[C@H](CO)[C@@H](O)[C@H](N)[C@@H]3O)[C@H](N)C[C@@H]2N)[C@H](N)C[C@H]1O | inactive |
| COC(=O)[C@H](CCCN=C(N)N)NS(=O)(=O)c1ccc(C)cc1 | inactive |
| C[N+](C)([O-])CCNc1ccc(NCC[N+](C)(C)[O-])c2c1C(=O)c1c(O)ccc(O)c1C2=O | inactive |
| CCOC(=O)[C@H](CCc1ccccc1)N[C@@H](C)C(=O)N1[C@@H](C(=O)O)C[C@H]2CCC[C@@H]21 | 26400 nM (active) |
| Oc1ccc(-c2ccc(-c3cc(Nc4cccc(CNC5CC5)c4)n[nH]3)cc2)c(O)c1 | 4180 nM (active) |
| C=CCNC1=C2C[C@@H](C)C[C@H](OC)[C@@H](O)[C@@H](C)C=C(C)[C@H](OC(N)=O)[C@@H](OC)C=CC=C(C)C(=O)NC(=CC1=O)C2=O | 235 nM (active) |
| CC(C)(O)Cn1c(NC(=O)c2ccc(-c3cn[nH]c3)s2)nc2cc(CN3CCOCC3)ccc21 | 1320 nM (active) |
| CCCc1nc(C(C)(C)O)c(C(=O)O)n1Cc1ccc(-c2ccccc2-c2nn[nH]n2)cc1 | inactive |
| COc1cc(OC)cc(-c2ccc3ncc4ccc(=O)n(-c5ccc(N6CCNCC6)c(C(F)(F)F)c5)c4c3c2)c1 | 6620 nM (active) |
| CN(C)CCN1C(=O)c2cccc3cc(N)cc(c23)C1=O | 23500 nM (active) |
| COc1cc(C)c(Sc2cnc(NC(=O)c3ccc(CNC(C)C(C)(C)C)cc3)s2)cc1C(=O)N1CCN(C(C)=O)CC1 (centres undefined) | 14800 nM (active) |
| CCNC(=O)Nc1ccc(-c2nc3c(c(N4CCOC[C@H]4C)n2)CCN(C2COC2)C3)cc1 | 1050 nM (active) |
| CON=C(C(=O)N[C@@H]1C(=O)N2C(C(=O)O)=C(Cn3ccc(=N)n3CCO)CS[C@H]12)c1csc(N)n1 | inactive |
| COC[C@H](NC(=O)c1cnc(C)s1)C(=O)N[C@@H](COC)C(=O)N[C@@H](Cc1ccccc1)C(=O)[C@@]1(C)CO1 | 74.3 nM (active) |
